Test [1] can be described thus: antimalarial activity against Dd2 strain (AID 2302;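 active = growth inhibition above 50% at the single 2 µM test dose, taken to imply half-maximal potency below 2 µM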;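 note: 0% = DMSO untreated growth and 100% = chloroquine plus artemisinin killed control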). Particulars: P. falciparum Dd2 in RBCs, LDH growth readout, 72 h; at 2 µM; hits give high values.
Test [2] is described as follows: human hepatoma cell viability loss – ATP luminescence, cytotoxicity control for P. falciparum antimalarial project, primary screen (AID 2303;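 active = inhibition above 50%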;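 note: 0% = DMSO wells and 100% = digitonin-killed cells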). Particulars: HepG2 viability, 24-48 h, at 10 µM, hits give high values.
Test [3] addresses L-lactate dehydrogenase (Plasmodium falciparum (isolate CDC / Honduras)) (UniProt Q27743). Kind of test: PfLDH activity inhibition – cell lysate, 3D7 strain, counter-screen for P. falciparum growth inhibition project (AID 2304).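 Note: 0% = vehicle and 100% = reference inhibitor.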 Conditions: P. falciparum 3D7 crude extract, LDH APAD/NBT absorbance; at 2 µM; hits give high values. Background: The purpose of a counterscreen is to sort out artefacts and off-target activity.

Test [4] can be described thus: inhibition of 3D7 malaria parasite growth – strain 3D7 (AID 2306).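 Note: 0% = DMSO wells and 100% = chloroquine plus artemisinin control wells.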 Conditions: P. falciparum 3D7 erythrocytic growth, LDH absorbance, 72 h; at 2 µM; hits give high values.
Test [5] concerns the target Calcium-dependent protein kinase 1 (Plasmodium falciparum (isolate 3D7)) (UniProt P62344). Kind of test: PfCDPK1 kinase inhibitors, biochemical, TCAMS library (AID 1159585; cut-off not given, nearly all actives have IC50 up to about 0.98 µM;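 note: inhibitors leave more ATP so luminescence rises with inhibition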). Particulars: recombinant PfCDPK1, Kinase-Glo ATP depletion luminescence. In general terms: Kinase-Glo reads ATP consumption through a luciferase reaction.
In test [6] the target is Plasmodium falciparum protein kinase 6 (PK6, PF3D7_1337100) (UniProt Q8IDW1). Kind of test: PfPK6 kinase inhibitors, biochemical, TCAMS library (AID 1159586). Conditions: recombinant PfPK6, Kinase-Glo ATP depletion luminescence.
Chain of Plasmodium falciparum protein kinase 6 (PK6, PF3D7_1337100) (Q8IDW1 1-305): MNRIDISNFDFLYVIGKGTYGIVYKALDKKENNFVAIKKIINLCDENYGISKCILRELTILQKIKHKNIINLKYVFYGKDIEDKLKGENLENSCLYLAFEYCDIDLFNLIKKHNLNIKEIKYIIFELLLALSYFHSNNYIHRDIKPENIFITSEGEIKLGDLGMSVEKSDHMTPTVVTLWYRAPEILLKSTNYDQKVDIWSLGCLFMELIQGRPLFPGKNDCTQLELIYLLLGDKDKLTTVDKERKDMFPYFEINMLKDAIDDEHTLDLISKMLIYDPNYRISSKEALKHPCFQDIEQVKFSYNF
For test [7], the target named is Protein kinase 7 (PK7), Plasmodium falciparum 3D7 (PF3D7_0213400) (UniProt Q7YTF7). Description: inhibition of Plasmodium PK7 catalytic activity – biochemical, TCAMS antimalarial set, Kinase-Glo luminescence (AID 1159587). Particulars: recombinant PfPK7, Kinase-Glo ATP depletion luminescence.
Chain of Protein kinase 7 (PK7), Plasmodium falciparum 3D7 (PF3D7_0213400) (Q7YTF7 1-343): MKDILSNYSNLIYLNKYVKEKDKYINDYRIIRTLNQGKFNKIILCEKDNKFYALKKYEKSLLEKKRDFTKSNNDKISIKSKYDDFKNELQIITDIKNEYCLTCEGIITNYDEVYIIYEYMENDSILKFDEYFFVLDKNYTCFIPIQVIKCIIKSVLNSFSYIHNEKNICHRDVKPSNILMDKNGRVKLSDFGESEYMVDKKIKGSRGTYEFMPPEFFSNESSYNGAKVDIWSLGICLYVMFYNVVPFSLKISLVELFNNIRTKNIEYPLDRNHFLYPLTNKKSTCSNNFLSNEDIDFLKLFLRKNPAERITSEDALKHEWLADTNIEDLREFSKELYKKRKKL
Test [8] deals with Calcium-dependent protein kinase 4 (Plasmodium falciparum (isolate 3D7)) (UniProt Q8IBS5). Kind of test: PfCDPK4 kinase inhibitors, biochemical, TCAMS library (AID 1159588; cut-off not given, nearly all actives have IC50 up to about 0.91 µM). Particulars: recombinant PfCDPK4, Kinase-Glo ATP depletion luminescence.
Chain of Calcium-dependent protein kinase 4 (Plasmodium falciparum (isolate 3D7)) (Q8IBS5 whole entry, looked up): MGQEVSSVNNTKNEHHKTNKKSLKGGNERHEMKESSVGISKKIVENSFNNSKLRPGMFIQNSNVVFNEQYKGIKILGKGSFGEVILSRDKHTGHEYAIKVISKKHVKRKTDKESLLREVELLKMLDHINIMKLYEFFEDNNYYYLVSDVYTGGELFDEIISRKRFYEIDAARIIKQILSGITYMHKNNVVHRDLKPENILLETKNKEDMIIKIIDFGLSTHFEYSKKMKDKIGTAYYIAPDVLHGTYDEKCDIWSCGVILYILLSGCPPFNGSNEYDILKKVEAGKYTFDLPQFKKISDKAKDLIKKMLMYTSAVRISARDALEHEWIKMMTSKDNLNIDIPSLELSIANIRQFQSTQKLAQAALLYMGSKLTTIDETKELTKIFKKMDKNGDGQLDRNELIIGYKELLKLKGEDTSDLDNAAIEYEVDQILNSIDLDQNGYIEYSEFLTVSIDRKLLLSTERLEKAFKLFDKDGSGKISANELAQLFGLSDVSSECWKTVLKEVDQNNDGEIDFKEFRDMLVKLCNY

Unmarked numbers belong to inactive results. For some assays here: Results with a measured potency or affinity are listed apart. The source made the active and inactive calls. Unless noted, the rule behind the calls is not given here.

Chain of L-lactate dehydrogenase (Plasmodium falciparum (isolate CDC / Honduras)) (Q27743 whole entry, looked up): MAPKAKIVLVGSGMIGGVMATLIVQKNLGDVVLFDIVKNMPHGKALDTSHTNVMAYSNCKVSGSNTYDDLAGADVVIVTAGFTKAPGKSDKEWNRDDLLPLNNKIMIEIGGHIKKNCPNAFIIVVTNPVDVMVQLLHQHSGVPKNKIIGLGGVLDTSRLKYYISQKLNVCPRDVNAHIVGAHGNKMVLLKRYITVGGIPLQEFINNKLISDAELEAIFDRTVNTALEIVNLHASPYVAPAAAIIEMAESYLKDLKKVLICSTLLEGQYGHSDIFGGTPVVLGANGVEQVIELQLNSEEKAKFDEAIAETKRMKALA
Chain of Calcium-dependent protein kinase 1 (Plasmodium falciparum (isolate 3D7)) (P62344 whole entry, looked up): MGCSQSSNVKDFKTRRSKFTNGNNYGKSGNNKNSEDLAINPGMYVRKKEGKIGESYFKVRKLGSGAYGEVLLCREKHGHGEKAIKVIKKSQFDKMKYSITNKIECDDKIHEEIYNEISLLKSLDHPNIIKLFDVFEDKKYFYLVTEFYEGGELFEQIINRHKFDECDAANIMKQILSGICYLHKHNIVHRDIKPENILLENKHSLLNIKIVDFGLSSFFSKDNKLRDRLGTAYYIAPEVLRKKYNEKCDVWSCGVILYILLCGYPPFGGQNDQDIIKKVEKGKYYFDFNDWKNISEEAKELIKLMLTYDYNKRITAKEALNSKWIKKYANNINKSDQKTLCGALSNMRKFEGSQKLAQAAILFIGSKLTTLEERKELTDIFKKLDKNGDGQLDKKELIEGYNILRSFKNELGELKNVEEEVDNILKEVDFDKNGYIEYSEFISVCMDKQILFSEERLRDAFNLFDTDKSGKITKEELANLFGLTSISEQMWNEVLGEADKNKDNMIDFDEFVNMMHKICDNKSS

In general, inhibition refers to the change of the read-out against control, counted positive when it falls. In the case of `O=C(Nc1ccc(Cl)c(Cl)c1)C1CCC(=O)N1[C@@H](Cc1ccccc1)C(=O)NCCc1ccc(Cl)cc1` (some centres not stated), the growth inhibition in test [1] was -9%; in test [4], 95% (active). Besides, the inhibition in test [2] was 3%; in test [3], 0%. Also, the result in test [5], in test [6], in test [7] and in test [8] was inactive.

As to `Cc1cccc(Cl)c1S(=O)(=O)Nc1cccc(CCN2CCC(N3CCCCC3)CC2)c1`, the growth inhibition was 18% in test [1] and 91% (active) in test [4]. Moreover, the figures for the inhibition in test [2] and in test [3] were 34% and 2%, respectively. For the same compound, the outcome in test [5], in test [6], in test [7] and in test [8] was inactive.

As for `CC(C)(C)CCN1CCC(CNC(=O)c2cc(-c3cccc(C(F)(F)F)c3)cs2)C1` (configuration not stated), the growth inhibition was 13% in test [1] and 93% (active) in test [4]. For the same compound, the inhibition in test [2] was 47%; in test [3], -1%. The result in test [5], in test [6], in test [7] and in test [8] was inactive.

As for `CC(C)NCc1cccc(-c2ccc(NC(=O)c3cccc(C#N)c3)cc2)c1`, the growth inhibition in test [1] is 95% (active); in test [4] it was 101% (active). Further, the inhibition was 22% in test [2] and 6% in test [3]. Also, the outcome in test [5], in test [6], in test [7] and in test [8] was inactive.

`O=C(NC1CCCCN(Cc2ccccc2O)C1)c1cccc(Cl)c1` (configuration not stated): the results for the growth inhibition in test [1] and in test [4] were 30% and 86% (active), respectively. Also, the figures for the inhibition in test [2] and in test [3] were 15% and -4%, respectively. The result in test [5], in test [6], in test [7] and in test [8] was inactive.

On to `CC(CN1CCN(C)CC1)C(=O)Nc1ccc(-c2cccc(-c3nc4ccccc4[nH]3)c2)cc1` (configuration not stated), for which the growth inhibition in test [1] is 81% (active); in test [4], 94% (active). Also, the inhibition in test [2] is 4%; in test [3] it was 3%. Further, the result in test [5], in test [6], in test [7] and in test [8] was inactive.

In the case of `Cc1ccccc1OCC(O)CN1CCC(C2CCN(CC(O)COc3ccccc3C)CC2)CC1` (configuration not stated), the growth inhibition is 51% (active) in test [1] and 100% (active) in test [4]. Moreover, the inhibition in test [2] was 12%; in test [3], -4%. Further, the result in test [5], in test [6], in test [7] and in test [8] was inactive.

Take `Cc1cc(C)cc(Oc2c(C(F)(F)F)oc3c(CN4CC(C)OC(C)C4)c(O)ccc3c2=O)c1` (configuration not stated): the growth inhibition was 54% (active) in test [1] and 89% (active) in test [4]. Besides, the figures for the inhibition in test [2] and in test [3] were 5% and 1%, respectively. Also, the outcome in test [5], in test [6], in test [7] and in test [8] was inactive.

`Cc1ccc(CNC(=O)[C@H](CC(C)C)Nc2cc(C)nc(Nc3ccccc3)n2)cc1`: the growth inhibition in test [1] was 19%; in test [4] it was 97% (active). Besides, the results for the inhibition in test [2] and in test [3] were 12% and -1%, respectively. In addition, the outcome in test [5], in test [6], in test [7] and in test [8] was inactive.

Regarding `N#CC(c1ccc(F)cc1)c1ccc2c(C(F)(F)F)cc(C(F)(F)F)nc2n1` (configuration not stated), the growth inhibition in test [1] was 89% (active); in test [4], 97% (active). The inhibition in test [2] was 9%; in test [3], 2%. Also, the result in test [5], in test [6], in test [7] and in test [8] was inactive.

Take `CCCc1cc(N2CCC(c3ccccc3)(N3CCCCC3)CC2)nc(Nc2ccc(OC)cc2)n1`: the growth inhibition in test [1] is 28%; in test [4], 81% (active). Moreover, the figures for the inhibition in test [2] and in test [3] were 13% and 1%, respectively. In addition, the outcome in test [5], in test [6], in test [7] and in test [8] was inactive.

As for `O=S(=O)(NCCN1CCCC1)c1ccc(-c2cccc(CNCc3ccccc3)c2)s1`, the figures for the growth inhibition in test [1] and in test [4] were 43% and 94% (active), respectively. In addition, the values for the inhibition in test [2] and in test [3] were 44% and 0%, respectively. The result in test [5], in test [6], in test [7] and in test [8] was inactive.

Take `O=S(=O)(NCCCN1CCOCC1)c1ccc2nccc(Nc3ccc(Oc4ccccc4)cc3)c2c1`: the growth inhibition in test [1] is 92% (active); in test [4], 95% (active). Also, the inhibition is 1% in test [2] and -2% in test [3]. Moreover, the result in test [5], in test [6], in test [7] and in test [8] was inactive.

`COCc1ccccc1C(=O)NCCOc1cc(C)cc(C)c1`: the growth inhibition was 95% (active) in test [1] and 96% (active) in test [4]. Besides, the inhibition in test [2] was 26%; in test [3], 5%. The outcome in test [5], in test [6], in test [7] and in test [8] was inactive.

Consider `O=C(NCCNc1noc(-c2sccc2Br)n1)c1ccc(Cl)cc1`, for which the growth inhibition in test [1] is 1%; in test [4] it was 93% (active). Besides, the inhibition in test [2] was -5%; in test [3], 2%. The outcome in test [5], in test [6], in test [7] and in test [8] was inactive.

Regarding `COc1ccc2nccc(CCN3C[C@H](CNCc4ccc5c(n4)NC(=O)CS5)[C@H](O)C3)c2n1`, the values for the growth inhibition in test [1] and in test [4] were 26% and 86% (active), respectively. In addition, the inhibition is 4% in test [2] and -2% in test [3]. For the same compound, the result in test [5], in test [6], in test [7] and in test [8] was inactive.

`c1csc(-c2nc(N3CCCCC3)ncc2-c2ccsc2)n1`: the growth inhibition is 72% (active) in test [1] and 89% (active) in test [4]. Also, the values for the inhibition in test [2] and in test [3] were -5% and -3%, respectively. In addition, the outcome in test [5], in test [6], in test [7] and in test [8] was inactive.

Regarding `O=C(O)CCCN1CCCC(=C(c2ccccc2)c2ccccc2)C1`, the growth inhibition in test [1] is 2%; in test [4], 82% (active). For the same compound, the inhibition in test [2] was -5%; in test [3], 0%. Also, the outcome in test [5], in test [6], in test [7] and in test [8] was inactive.

For the compound `COc1ccc2ncc(Cl)c(CCN3CCC(NCc4ccc5c(n4)NC(=O)CO5)CC3)c2c1`, the growth inhibition in test [1] was 26%; in test [4], 92% (active). In addition, the inhibition in test [2] is 25%; in test [3], -1%. The result in test [5], in test [6], in test [7] and in test [8] was inactive.

For the origin of these results see PubChem BioAssay.
